We go through five compounds from PubChem BioAssay.

Assay [1] is described as follows: small molecules captured by biotinylated probe aFSTL3 – biochemical, small-molecule microarray, fluorescence 635/667, stem cell growth factor project, primary screen (AID 1064).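 Note: measures binding of the biotinylated anti-FSTL3 antibody to printed compounds.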 The note with it: higher = more signal.
The nature of assay [2]: binders from COS7 lysate, DM2A8 probe, primary screen, torsin A project, cell lysate, small-molecule microarray, fluorescence 635/667 (AID 1065). Conditions: higher = more signal, COS7 lysate expressing mutant human TOR1A.
Assay [3] is described as follows: small molecules captured by biotinylated probe aFGF2 – biochemical, small-molecule microarray, fluorescence 635/667, stem cell growth factor project, primary screen (AID 1067).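 Note: measures binding of biotinylated aFGF2 protein to printed compounds on slides; z-score merges feature fluorescence and signal-to-noise across triplicate slides.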 Conditions: higher = more signal.
Assay [4] in a line: small molecules captured by biotinylated probe aFGF10 – biochemical, small-molecule microarray, fluorescence 635/667, stem cell growth factor project, primary screen (AID 1071).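 Note: score merges 667 nm spot intensity and signal to noise from triplicate slides.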 The note with it: higher = more signal.
Assay [5] addresses Neurogenic locus notch homolog protein 2 (Homo sapiens) (UniProt Q04721). In words: small molecules binding Notch2 protein – biochemical, small-molecule microarray, 635 nm fluorescence, stem cell growth factors, primary screen (AID 1073). The note with it: higher = more signal.
Assay [6] has as its target Pro-neuregulin-1, membrane-bound isoform (Homo sapiens) (UniProt Q02297). The assay can be described thus: small molecules binding neuregulin-1 protein – biochemical, small-molecule microarray, fluorescence 635/667, psychiatric disease protein project, primary screen (AID 1075).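 Note: score combines 667 nm spot fluorescence with signal to noise.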 Conditions: NRG1 binding, 635 nm fluorescence, higher = more signal.
The subject of assay [7] is Neuregulin-1 EGF-like domain. In words: small molecules binding NRG1 EGF domain – biochemical, small-molecule microarray, 635 nm fluorescence, primary screen (AID 1081).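 Note: binding of the protein to compounds printed on small-molecule microarray slides.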 Conditions: higher = more signal.
The nature of assay [8]: FRG1 expression reporter modulators in myotubes – cell-based, C2C12 myotubes, firefly/Renilla luciferase, luminescence, FRG1 inhibition for FSHD, primary screen (AID 1084). The note with it: FRG1 promoter luciferase, higher = more signal, called active from +8 up or from −8 down.
Assay [9] is described as follows: small molecules captured by biotinylated probe aFST – biochemical, small-molecule microarray, fluorescence 635/667, stem cell growth factor project, primary screen (AID 1086).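 Note: score merges 667 nm fluorescence with signal-to-noise of each printed compound spot.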 Conditions: higher = more signal.
The nature of assay [10]: binders of probe aHhip on microarray, primary screen, stem cell growth factor project, biochemical, small-molecule microarray, fluorescence 635/667 (AID 1087).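 Note: score merges spot fluorescence at 667nm with spot signal to noise ratio.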 Conditions: higher = more signal.
For assay [11], the system named is PRMT1 (protein arginine N-methyltransferase 1). The assay can be described thus: small molecules binding arginine methyltransferase PRMT1 – biochemical, small-molecule microarray, 635 nm fluorescence, primary screen (AID 1088).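 Note: binding of Prmt1 protein to compounds spotted on small-molecule microarray slides.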 Conditions: higher = more signal.
Assay [12] can be described thus: growth effects on S. cerevisiae YJM789 – YJM789 clinical isolate, OD600, 24 h, basal, primary screen (AID 1089).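 Note: growth of clinical yeast isolate S. cerevisiae YJM 789 seeded 1000 cells per well; test concentration not given here.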 Conditions: higher = more signal, called active from +8 up or from −8 down.
Assay [13] in a line: S. pombe growth modifiers, basal conditions – strain 972, OD600, 24 h, no modulator, primary screen (AID 1090).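 Note: basal condition with compound alone and no growth modifier present; test concentration not given here.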 Conditions: S. pombe 972 growth, higher = more signal, called active from +8 up or from −8 down.
Assay [14] is described as follows: budding yeast growth modifiers under rapamycin – strain BY4716, OD600, 96 h, primary screen (AID 1091). Note: test concentration not given here. Conditions: S. cerevisiae BY4716 + rapamycin, higher = more signal, called active from +8 up or from −8 down.
The target of assay [15] is Torsin-1A-interacting protein 2 (Homo sapiens) (UniProt Q8NFQ8). The assay can be described thus: small molecules binding lysate-expressed LULL1 – cell lysate, human LULL1 lysate, 635/667 nm fluorescence, primary screen (AID 1092).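 Note: probe is lysate of COS7 cells overexpressing human LULL1; score merges per-feature 667 nm fluorescence with signal-to-noise.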 Conditions: small-molecule microarray, hLULL1 lysate binding, 635 nm fluorescence; higher = more signal.
Assay [16] can be described thus: optical density change of DRC41 E. coli – strain DRC41, OD650, 24 h, E. coli filamentation project, primary screen (AID 1093).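 Note: MC1000 strain lacking acrAB efflux and sulA so SOS filamentation is blocked; test concentration not given here.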 The note with it: E. coli DRC41 growth, higher = more signal, called active from +8 up or from −8 down.
Assay [17] in a line: probe aLefty2 binding to arrayed compounds – biochemical, biotinylated probe, 635/667 nm fluorescence, primary screen (AID 1094).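 Note: score merges spot fluorescence near 667 nm with spot signal-to-noise ratio.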 The note with it: small-molecule microarray, higher = more signal.
Assay [18] relates to Noggin (protein binding on small-molecule microarray). The assay can be described thus: small molecules binding Noggin protein – biochemical, 635/667 nm fluorescence, primary screen (AID 1095).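 Note: score merges 667 nm feature fluorescence with signal to noise over triplicate slides.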 The note with it: 635 nm fluorescence, higher = more signal.
For assay [19], the target named is Neurogenic locus notch homolog protein 3 (Homo sapiens) (UniProt Q9UM47). The assay can be described thus: small molecules binding NOTCH3 protein – biochemical, 635/667 nm fluorescence, primary screen (AID 1096). Conditions: small-molecule microarray, 635 nm fluorescence, higher = more signal.
Sequence of Neurogenic locus notch homolog protein 3 (Homo sapiens) (Q9UM47 whole entry, looked up): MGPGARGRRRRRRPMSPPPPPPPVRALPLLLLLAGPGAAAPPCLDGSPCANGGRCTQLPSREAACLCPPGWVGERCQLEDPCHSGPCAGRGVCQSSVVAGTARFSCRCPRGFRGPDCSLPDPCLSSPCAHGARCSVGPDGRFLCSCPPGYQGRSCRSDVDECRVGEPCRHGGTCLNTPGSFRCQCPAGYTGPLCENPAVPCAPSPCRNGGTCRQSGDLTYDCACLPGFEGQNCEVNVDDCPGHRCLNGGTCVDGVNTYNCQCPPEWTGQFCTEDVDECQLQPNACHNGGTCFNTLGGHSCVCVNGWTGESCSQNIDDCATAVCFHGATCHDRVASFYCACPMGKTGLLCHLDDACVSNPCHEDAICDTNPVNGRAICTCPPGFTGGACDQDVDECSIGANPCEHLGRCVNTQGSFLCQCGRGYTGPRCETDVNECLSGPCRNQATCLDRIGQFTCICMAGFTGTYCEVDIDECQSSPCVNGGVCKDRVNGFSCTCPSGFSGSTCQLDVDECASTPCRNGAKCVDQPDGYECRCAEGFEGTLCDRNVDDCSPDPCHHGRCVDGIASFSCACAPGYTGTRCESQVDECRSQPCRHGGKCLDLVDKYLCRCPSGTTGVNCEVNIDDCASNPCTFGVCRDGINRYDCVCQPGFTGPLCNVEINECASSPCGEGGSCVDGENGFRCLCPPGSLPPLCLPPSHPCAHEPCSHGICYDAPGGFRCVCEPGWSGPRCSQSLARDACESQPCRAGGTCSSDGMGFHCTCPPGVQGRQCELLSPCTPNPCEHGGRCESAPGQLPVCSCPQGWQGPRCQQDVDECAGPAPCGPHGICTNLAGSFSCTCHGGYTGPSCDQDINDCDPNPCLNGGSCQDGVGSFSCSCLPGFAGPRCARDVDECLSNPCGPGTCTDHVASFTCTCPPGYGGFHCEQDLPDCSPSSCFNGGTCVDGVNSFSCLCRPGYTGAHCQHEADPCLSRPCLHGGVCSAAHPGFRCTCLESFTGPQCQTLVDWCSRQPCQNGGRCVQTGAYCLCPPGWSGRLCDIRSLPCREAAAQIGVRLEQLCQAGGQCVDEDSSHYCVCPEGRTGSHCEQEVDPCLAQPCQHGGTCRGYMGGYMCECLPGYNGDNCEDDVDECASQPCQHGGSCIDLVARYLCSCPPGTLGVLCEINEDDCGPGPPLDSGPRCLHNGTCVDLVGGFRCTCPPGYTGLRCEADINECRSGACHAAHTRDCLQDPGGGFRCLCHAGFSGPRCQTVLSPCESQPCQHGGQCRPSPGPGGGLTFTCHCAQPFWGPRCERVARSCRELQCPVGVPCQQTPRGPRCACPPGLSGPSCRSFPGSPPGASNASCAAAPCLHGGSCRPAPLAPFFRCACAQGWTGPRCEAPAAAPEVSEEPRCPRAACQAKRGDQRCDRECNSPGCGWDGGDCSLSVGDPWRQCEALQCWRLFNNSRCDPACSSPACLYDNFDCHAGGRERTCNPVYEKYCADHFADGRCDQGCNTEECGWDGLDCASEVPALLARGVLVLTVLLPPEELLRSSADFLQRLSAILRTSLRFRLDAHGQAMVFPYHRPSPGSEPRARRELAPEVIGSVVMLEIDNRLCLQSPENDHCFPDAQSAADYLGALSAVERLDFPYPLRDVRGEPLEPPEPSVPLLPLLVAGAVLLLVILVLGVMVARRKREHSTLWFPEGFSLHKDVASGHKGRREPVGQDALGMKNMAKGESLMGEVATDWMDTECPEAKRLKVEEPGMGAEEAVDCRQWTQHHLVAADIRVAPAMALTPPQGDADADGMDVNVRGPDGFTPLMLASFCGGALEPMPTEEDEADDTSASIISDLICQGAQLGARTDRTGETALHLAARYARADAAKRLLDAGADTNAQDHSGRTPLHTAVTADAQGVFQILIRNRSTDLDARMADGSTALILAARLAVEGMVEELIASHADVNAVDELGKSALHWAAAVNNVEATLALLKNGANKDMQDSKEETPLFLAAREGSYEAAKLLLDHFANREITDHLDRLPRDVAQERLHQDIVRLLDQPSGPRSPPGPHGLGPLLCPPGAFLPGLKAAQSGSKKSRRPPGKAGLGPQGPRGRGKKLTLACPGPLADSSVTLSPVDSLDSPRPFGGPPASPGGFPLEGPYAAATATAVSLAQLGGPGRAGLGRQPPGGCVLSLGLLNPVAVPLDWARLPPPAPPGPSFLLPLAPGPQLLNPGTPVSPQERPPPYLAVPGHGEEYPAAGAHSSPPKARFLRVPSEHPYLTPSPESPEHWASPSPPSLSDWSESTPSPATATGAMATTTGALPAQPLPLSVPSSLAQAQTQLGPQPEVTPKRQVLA
Assay [20] can be described thus: probe aEGFR binding to arrayed compounds – biochemical, biotinylated probe, 635/667 nm fluorescence, primary screen (AID 1097).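 Note: probe is a biotinylated anti-EGFR antibody binding compounds printed on slides; score combines fluorescence near 667 nm and signal to noise of each spot.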 The note with it: small-molecule microarray, higher = more signal.

The source made the active and inactive calls.

Sequence of Neurogenic locus notch homolog protein 2 (Homo sapiens) (Q04721 whole entry, looked up, canonical isoform): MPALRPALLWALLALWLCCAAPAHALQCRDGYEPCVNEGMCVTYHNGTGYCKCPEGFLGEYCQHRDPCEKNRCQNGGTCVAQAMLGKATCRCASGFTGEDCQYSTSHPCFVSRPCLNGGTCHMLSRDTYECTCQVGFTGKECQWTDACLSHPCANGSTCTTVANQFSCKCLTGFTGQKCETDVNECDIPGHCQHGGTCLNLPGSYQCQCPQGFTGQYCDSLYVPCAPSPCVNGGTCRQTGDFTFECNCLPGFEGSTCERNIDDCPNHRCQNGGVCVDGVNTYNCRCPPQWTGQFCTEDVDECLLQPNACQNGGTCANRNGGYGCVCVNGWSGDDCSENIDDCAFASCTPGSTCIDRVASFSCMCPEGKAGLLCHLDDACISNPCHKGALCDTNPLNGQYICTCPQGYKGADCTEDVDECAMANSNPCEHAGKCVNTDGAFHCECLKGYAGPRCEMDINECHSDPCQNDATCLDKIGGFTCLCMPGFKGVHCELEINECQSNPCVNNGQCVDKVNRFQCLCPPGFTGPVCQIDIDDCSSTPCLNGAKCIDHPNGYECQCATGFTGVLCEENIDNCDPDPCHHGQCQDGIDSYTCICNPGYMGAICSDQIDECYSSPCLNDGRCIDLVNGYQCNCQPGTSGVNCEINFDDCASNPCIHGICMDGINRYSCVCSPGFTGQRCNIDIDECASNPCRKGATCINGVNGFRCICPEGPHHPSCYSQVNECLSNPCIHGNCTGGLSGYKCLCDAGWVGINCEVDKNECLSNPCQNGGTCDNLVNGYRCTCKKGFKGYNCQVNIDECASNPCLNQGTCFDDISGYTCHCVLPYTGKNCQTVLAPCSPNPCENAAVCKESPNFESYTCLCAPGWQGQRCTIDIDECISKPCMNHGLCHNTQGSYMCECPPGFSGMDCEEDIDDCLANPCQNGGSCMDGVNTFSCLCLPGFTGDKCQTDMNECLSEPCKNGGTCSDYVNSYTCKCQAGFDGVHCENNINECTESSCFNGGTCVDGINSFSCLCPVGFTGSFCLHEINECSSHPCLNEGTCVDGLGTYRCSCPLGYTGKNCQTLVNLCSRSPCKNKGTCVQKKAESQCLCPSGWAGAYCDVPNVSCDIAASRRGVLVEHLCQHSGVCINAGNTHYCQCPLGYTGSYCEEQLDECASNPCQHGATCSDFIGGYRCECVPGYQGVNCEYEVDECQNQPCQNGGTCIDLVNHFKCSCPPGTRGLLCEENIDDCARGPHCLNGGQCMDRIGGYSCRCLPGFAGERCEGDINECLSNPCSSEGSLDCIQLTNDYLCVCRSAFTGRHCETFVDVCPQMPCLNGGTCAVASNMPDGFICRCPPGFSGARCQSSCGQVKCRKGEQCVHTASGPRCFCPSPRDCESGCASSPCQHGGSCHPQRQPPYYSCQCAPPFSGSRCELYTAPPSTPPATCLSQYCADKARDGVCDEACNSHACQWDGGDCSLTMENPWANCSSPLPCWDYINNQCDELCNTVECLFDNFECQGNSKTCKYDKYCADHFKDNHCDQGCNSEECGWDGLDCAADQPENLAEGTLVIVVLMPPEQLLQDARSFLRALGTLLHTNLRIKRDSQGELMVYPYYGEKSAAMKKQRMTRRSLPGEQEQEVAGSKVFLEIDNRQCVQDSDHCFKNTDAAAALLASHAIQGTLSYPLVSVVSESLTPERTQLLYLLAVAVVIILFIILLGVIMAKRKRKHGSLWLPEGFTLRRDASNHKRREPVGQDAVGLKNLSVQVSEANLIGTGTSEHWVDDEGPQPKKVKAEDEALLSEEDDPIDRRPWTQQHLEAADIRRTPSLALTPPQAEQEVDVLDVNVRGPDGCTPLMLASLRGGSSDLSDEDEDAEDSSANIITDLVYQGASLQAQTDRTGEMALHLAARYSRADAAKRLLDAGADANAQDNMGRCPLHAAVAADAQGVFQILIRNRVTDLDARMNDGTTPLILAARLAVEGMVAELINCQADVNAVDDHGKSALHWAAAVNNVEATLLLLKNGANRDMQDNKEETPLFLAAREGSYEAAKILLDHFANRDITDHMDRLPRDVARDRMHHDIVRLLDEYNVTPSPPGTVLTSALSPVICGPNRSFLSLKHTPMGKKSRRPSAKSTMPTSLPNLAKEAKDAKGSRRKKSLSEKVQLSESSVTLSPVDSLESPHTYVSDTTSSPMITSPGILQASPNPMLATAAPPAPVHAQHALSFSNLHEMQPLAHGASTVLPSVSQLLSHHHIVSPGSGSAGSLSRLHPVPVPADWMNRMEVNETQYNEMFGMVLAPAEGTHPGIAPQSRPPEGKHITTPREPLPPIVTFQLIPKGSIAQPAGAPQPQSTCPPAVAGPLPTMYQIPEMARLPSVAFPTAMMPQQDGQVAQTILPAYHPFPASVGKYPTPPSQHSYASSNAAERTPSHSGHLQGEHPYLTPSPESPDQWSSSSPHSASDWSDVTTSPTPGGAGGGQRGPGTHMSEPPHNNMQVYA

With `CCOC(=O)C1=CC[C@@H](c2ccccc2)N(S(=O)(=O)c2ccc(C)cc2)[C@H]1c1ccccc1C`, the composite z-score is 0.158 in assay [1]; -0.0515 in assay [2]; -0.0895 in [3]; 0.49 in assay [4]; 1.47 in [5]; 0.393 in assay [6]. Further, the composite z-score in [7] came to 0.714; in assay [9], 0.789; in assay [10], 0.115; in assay [11], 0.473; in assay [15] it was 1.97; in [17] it was 0.066. Moreover, the composite z-score in assay [18] is 0.72; in assay [19], 0.913; in assay [20], -0.0675. In addition, the z-score in assay [8] is -3.47 (inactive); in assay [12] it was -0.602 (inactive); in assay [13] it was 0.903 (inactive); in assay [14], -0.3 (inactive); in assay [16] it was -0.3 (inactive).

As to `CNS(=O)(=O)c1ccc(C)cc1`, the composite z-score in assay [1] is -0.366; in assay [2] it was 0.182; in [3], -0.14; in assay [4], 0.248; in assay [5] it was 0.192; in [6], -0.0687. The composite z-score was 0.314 in assay [7]; 0.209 in assay [9]; -0.0346 in assay [10]; 1.14 in assay [11]; 0.283 in assay [15]; -0.165 in assay [17]. The composite z-score in assay [18] is 1.19; in assay [19] it was 0.629; in [20], -0.101. Also, the z-score in assay [8] is -0.443 (inactive); in [12] it was -2.29 (inactive); in [13], -2.38 (inactive); in [14], -0.719 (inactive); in assay [16], 2.55 (inactive).

With `COC(=O)[C@@]1(Cc2ccc(F)cc2)[C@H]2c3cc(C(=O)N4CCCC4)n(Cc4ccc(S(C)(=O)=O)cc4)c3C[C@H]2CN1C(=O)c1ccccc1`, the composite z-score in assay [1] is 0.635; in [2], -0.266; in assay [3], 0.29; in assay [4], 0.983; in [5], 1.55; in assay [6], 1.88. For the same compound, the composite z-score in assay [7] is 0.859; in assay [9], 2.09; in assay [10] it was -0.0169; in assay [11], -0.0384; in assay [15], 3.29; in assay [17], 0.267. Moreover, the composite z-score in assay [18] was -0.771; in assay [19], 1.02; in assay [20] it was 0.123. Moreover, the z-score is -0.205 (inactive) in assay [8]; -0.13 (inactive) in assay [12]; 0.365 (inactive) in assay [13]; 1.48 (inactive) in assay [14]; -1.02 (inactive) in assay [16].

`CCCCCN1CC=CC23O[C@@H]4C=CCCOC(=O)C4[C@H]2C(=O)N(CCCCCO)[C@@H]3C1=O` (stereo not given in full): the composite z-score in [1] is 0.262; in [2], 1.2; in assay [3], -0.195; in [4] it was -0.168; in assay [5], -0.814; in [6], 0.927. In addition, the composite z-score is 1.55 in [7]; -0.432 in assay [9]; -0.45 in [10]; -0.192 in assay [11]; 2.3 in assay [15]; -0.0288 in [17]. The composite z-score in assay [18] is -0.589; in assay [19], -0.147; in [20], -0.203. The z-score in [8] was -0.666 (inactive); in [12], -0.286 (inactive); in [13], -0.772 (inactive); in assay [14], -0.255 (inactive); in [16], 0.764 (inactive).

As for `COc1cc(C(O)C2C=CC3C(=O)NC(=O)C3N2Nc2ccccn2)cc(OC)c1OC` (stereo not given), the composite z-score in assay [1] is -0.184; in assay [2] it was 0.299; in assay [3] it was 0.0353; in assay [4], 0.52; in assay [5] it was 1.4; in assay [6] it was 0.802. Further, the composite z-score in assay [7] was 1.3; in assay [9] it was 0.0676; in assay [10], -0.0618; in assay [11], 1.06; in [15] it was 3.09; in [17], 0.0624. For the same compound, the composite z-score was found to be 0.0228 in assay [18], 0.158 in assay [19] and 0.0954 in assay [20]. In addition, the z-score in assay [8] is 1.73 (inactive); in assay [12], 0.175 (inactive); in assay [13], 1.15 (inactive); in [14], 0.42 (inactive); in assay [16] it was -1.19 (inactive).
